Data reported in PubChem BioAssay.

Assay: osmotic lysis modulators in infected erythrocytes, primary screen, PSAC antagonist project, cell-based, P. falciparum Indochina, OD700, 3 h (AID 1156)
Conditions: higher = more signal, called active from +8 up or from −8 down

z-score, inactive:
C[n+]1ccc(-c2ccc(CO)cc2)cc1 -1.05
CC(C)=CCCC(C)=CCON=C1C[C@@H](O)[C@@H](O)[C@@H]2[C@@H]3C(=O)N(c4cccc(Oc5ccccc5)c4)C(=O)[C@@H]3CC[C@@H]12 1.24
CO[C@@H]1COC(=O)[C@H](CCSC)NC(=O)CC=C[C@@H](C)COC(=O)[C@H](C)NC(=O)CC=C[C@H]1C 0.033
CON=CC[C@@H]1C=C[C@H](OC(C)=O)[C@@H](COC(C)=O)O1 -0.833
CC(C)CON=C1C[C@@H](O)[C@@H](O)[C@@H]2[C@@H]3C(=O)N(c4ccc(F)cc4F)C(=O)[C@@H]3CC[C@H]12 0.12
CC(C)(C)N1C(=O)[C@H]2[C@H]3[C@H](O)[C@H](O)CC(=NOCc4ccccc4)[C@H]3CC[C@H]2C1=O -0.408
C[C@@H](c1ccccc1)N1C(=O)[C@H]2[C@H]3[C@H](O)[C@H](O)CC(=NOCc4ccccc4)[C@H]3CC[C@H]2C1=O 0.321
CCOC(=O)[C@H](Cc1ccccc1)NC(=O)CCC1CC(OC(=O)NCc2cccc3ccccc23)CC2(CCCC(COC(=O)NCC(c3ccccc3)c3ccccc3)O2)O1 (some centres not stated) -1.06

Assay: PSAC antagonists in infected red cells, primary screen, cell-based, P. falciparum Indochina, OD700, 18 h (AID 1157)
Conditions: P. falciparum Indochina infected erythrocytes, osmotic lysis OD700, 18 h; higher = more signal, called active from +8 up or from −8 down

z-score, inactive:
CCOC(=O)[C@H](Cc1ccccc1)NC(=O)CCC1CC(OC(=O)NCc2cccc3ccccc23)CC2(CCCC(COC(=O)NCc3cccc(C(F)(F)F)c3)O2)O1 (some centres not stated) 0.493
COC(=O)CC=C[C@@H](C)[C@@H](C=NOC(C)CN1CCCc2nc(C)c(C)cc21)OC (some centres not stated) 0.538
COC(=O)[C@@H]1CC[C@H](C)[C@@H](c2ccc(C)cc2)N1C(=O)c1ccc(C=NO[C@H](C)c2cn([C@H](CO)Cc3ccccc3)nn2)cc1 1.25
CO[C@@H]1C=CCC(=O)N[C@@H](C)C(=O)OC[C@@H](OC)[C@H](C)CCCC(=O)OC[C@H]1C -2.43
COc1ccc(O[C@H]2C=C[C@@H](c3ccccc3)O[C@@H]2CON=C(C)C)cc1 0.196
CCOC(=O)[C@H](CC(C)C)NC(=O)CCC1CC(OC(=O)NCc2cccc3ccccc23)CC2(CCCC(COC(=O)NCCOC)O2)O1 (some centres not stated) -0.196
CCCCC#C[C@@H]1C=C[C@H](Oc2ccc(C(=O)OC)cc2)[C@@H](COC(=O)OCC)O1 0.0033
Cc1ccc(S(=O)(=O)n2c3ccccc3c3nnc(C(=O)c4ccccc4)nc32)cc1 0.421
COc1ccc(O[C@H]2C=C[C@@H](c3ccccc3)O[C@@H]2CON=CC[C@@H]2C=C[C@H](OC(C)=O)[C@@H](COC(C)=O)O2)cc1 0.662
O=C(NN=C1C[C@@H](O)[C@@H](O)[C@@H]2[C@@H]3C(=O)N(Cc4ccccc4)C(=O)[C@@H]3CC[C@@H]12)OCc1ccccc1 0.526
COc1ccc(O[C@H]2C=C[C@@H](c3ccccc3)O[C@@H]2COC(=O)CCC(C)=NO[C@@H]2O[C@H](COC(C)=O)[C@@H](OC(C)=O)[C@H](OC(C)=O)[C@H]2OC(C)=O)cc1 0.539
CO[C@H]1COC(=O)CC=C[C@H](C)[C@@H](OC)COC(=O)[C@@H](C)NC(=O)CC=C[C@@H]1C -1.99
CC(C)[C@@H](OCc1ccccc1)[C@H](C)C=NOC[C@@H](O)COCc1ccco1 -0.0498
CCCCC#C[C@@H]1C=C[C@H](OC(C)=O)[C@@H](COC(C)=O)O1 -0.0473
CO[C@@H]1COC(=O)[C@@H](C)COC(=O)[C@@H](C)NC(=O)CC=C[C@@H]1C -0.858
C[C@H]1Cc2c(COc3ccccc3)nc3c(c2CO1)CN(CCOc1ccccc1)CC3 0.908
CCCNC(=O)OC[C@H]1O[C@H](CCON=C(C)CCC(=O)OC[C@H]2O[C@H](c3ccccc3)C=C[C@@H]2Oc2ccc(OC)cc2)C=C[C@@H]1Oc1ccc(OC)cc1 0.49
CCOC(=O)NN=C1C[C@@H](O)[C@@H](O)[C@@H]2[C@@H]3C(=O)N(C(C)(C)C)C(=O)[C@@H]3CC[C@H]12 0.18
C[C@@H](ON=C1[C@H]2CCn3c(=O)n(-c4ccccc4)c(=O)n3[C@H]2[C@H](O)[C@@H]2O[C@H]12)c1cn([C@@H]2COC[C@H]2O)nn1 0.122
